Measurements from article PMC4336329 (PLoS ONE, 2015).
The whole screen tested about 310,000 compounds, of which about 14,000 (4.5%) showed an effect of 50% or more. Effects have a minus sign here. Many of the other results were omitted from the sample, so strong results are more common in it than they were.

target: human ether-à-go-go-related gene (hERG) potassium channel (human, UniProt Q12809); test: primary screen, population patch clamp on CHO cells stably expressing hERG; higher = less effect of the substance
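Note: peak tail current of the secondary pulse compared with the same well before compound.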

human ether-à-go-go-related gene (hERG) potassium channel, sequence (Q12809 whole entry, looked up): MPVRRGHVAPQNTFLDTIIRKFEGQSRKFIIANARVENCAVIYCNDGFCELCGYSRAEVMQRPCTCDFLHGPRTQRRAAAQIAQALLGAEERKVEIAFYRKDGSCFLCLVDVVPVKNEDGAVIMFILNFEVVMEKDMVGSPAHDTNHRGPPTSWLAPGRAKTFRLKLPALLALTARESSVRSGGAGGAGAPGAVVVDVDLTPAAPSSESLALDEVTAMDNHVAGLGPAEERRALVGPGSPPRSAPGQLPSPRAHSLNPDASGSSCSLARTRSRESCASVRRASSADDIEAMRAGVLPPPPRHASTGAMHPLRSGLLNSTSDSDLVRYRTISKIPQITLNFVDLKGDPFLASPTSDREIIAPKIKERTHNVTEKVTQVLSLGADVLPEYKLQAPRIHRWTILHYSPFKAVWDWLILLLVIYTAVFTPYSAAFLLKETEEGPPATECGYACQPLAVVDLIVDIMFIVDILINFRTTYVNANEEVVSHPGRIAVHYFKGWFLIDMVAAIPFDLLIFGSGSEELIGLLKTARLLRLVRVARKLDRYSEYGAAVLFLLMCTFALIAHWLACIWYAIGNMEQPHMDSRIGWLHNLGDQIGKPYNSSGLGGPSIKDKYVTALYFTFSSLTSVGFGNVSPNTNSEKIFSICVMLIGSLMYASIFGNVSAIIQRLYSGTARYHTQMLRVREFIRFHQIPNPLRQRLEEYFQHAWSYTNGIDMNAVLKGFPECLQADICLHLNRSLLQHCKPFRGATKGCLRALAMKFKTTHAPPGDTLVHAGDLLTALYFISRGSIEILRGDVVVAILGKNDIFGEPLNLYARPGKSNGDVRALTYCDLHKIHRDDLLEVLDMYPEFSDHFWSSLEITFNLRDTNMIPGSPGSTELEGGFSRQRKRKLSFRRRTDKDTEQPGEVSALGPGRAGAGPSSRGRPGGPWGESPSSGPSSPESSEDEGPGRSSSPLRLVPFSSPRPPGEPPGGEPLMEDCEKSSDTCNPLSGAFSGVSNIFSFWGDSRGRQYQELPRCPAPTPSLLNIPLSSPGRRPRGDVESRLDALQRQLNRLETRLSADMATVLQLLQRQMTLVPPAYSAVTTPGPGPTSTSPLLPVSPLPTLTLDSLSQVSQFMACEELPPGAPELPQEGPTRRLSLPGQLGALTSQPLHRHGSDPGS

| SMILES | hERG current change (%, negative = inhibition) at 10uM [%] |
| --- | --- |
| O=C(CN1C(=O)S/C(=C\c2cccs2)C1=O)Nc1ccc(O)cc1C(=O)O | 8.88 |
| O=C(CN1CCN(Cc2ccccc2)CC1)N/N=C/c1ccco1 | -5.43 |
| CCCCN(C(=S)Nc1cccc(SC)c1)C1CCN(C(C)=O)CC1 | -28.9 |
| COc1cccc(C(=O)NC2CC(C)(C)Cc3c2cnn3-c2cccc(F)c2)c1OC (stereo not shown) | -52.3 |
| CCN(Cc1ccc(O)cc1)CC1CCCN(CCc2cccc(F)c2)C1 (stereo not shown) | -71.1 |
| O=C(CSc1nnc(COc2ccc(Br)cc2)o1)N1CCOCC1 | -17 |
| CCOc1ccccc1NC(=O)C1CCCN1C(=O)c1cccs1 (stereo not shown) | 7.83 |
| CCC1CCCCN1C(=O)NC(=O)c1ccccc1 (stereo not shown) | 30.3 |
| Cc1nc2cc(C(=O)O)ccc2s1 | 5.41 |
| Cc1ccc(S(=O)(=O)N2CCCC2C(=O)N(C)Cc2cccs2)cc1 (stereo not shown) | -19.9 |
| CCOc1ccc(-c2nc(C#N)c(N3CCN(C)CC3)o2)cc1 | -32.5 |
| O=C(c1ccc(CN2CCOCC2)cc1)N1CCN(c2ccccc2)CC1 | 3.02 |
| CCC1(CCc2ccncc2)C(=O)NC(=O)NC1=O | -4.69 |
| CCN(CC)CC(=O)N1c2ccccc2Sc2ccc(Cl)cc21.Cl | -10.3 |
| Clc1cccc(CSc2nnc(-c3cccnc3)n2Cc2ccco2)c1 | -74.3 |
| Cc1nnc(NC(=O)CSc2nc3c(c(=O)n2C)SC(C)C3)s1 (stereo not shown) | 4.1 |
| CC(C)c1ccc(OCC(=O)Nc2ccccc2C(=O)N2CCOCC2)cc1 | -18.9 |
| CC(=O)Oc1ccc(/C=C(\NC(=O)c2ccco2)C(=O)NCc2ccco2)cc1 | -52 |
| O=C(O)c1ccccc1NS(=O)(=O)c1cccc2nsnc12 | 18.3 |
| O=C(CSc1nc2ccc(Cl)cc2[nH]1)NCc1ccco1 | -51.8 |
| CCCCC1=CC2=CC(=O)C(C)(OC(=O)CC)C(=O)C2=CN1CCc1c[nH]c2ccccc12 (stereo not shown) | -3.97 |

| SMILES | hERG current change (%, negative = inhibition) at 10uM [%] |
| --- | --- |
| COc1ccc(-c2oc3cccnc3c2C#CCO)cc1 | 9.84 |
| Cc1ccc(/C=C/C(=O)O)cc1S(=O)(=O)N(CCO)CCO | 8.09 |
| CN(C)CCn1cnc2c(c1=N)C(c1ccccc1)c1ccc3ccccc3c1O2 (stereo not shown) | -79.2 |
| CSc1ccc(CNC(=O)C2CCC(=O)N(CCc3cccc(F)c3)C2)cc1 (stereo not shown) | -77.1 |
| c1ccc(C2Nc3cccc4cccc(c34)N2)cc1 | 14 |
| Cc1ccccc1-c1nc(CN2CCC(C(=O)NCc3cccnc3)CC2)c(C)o1 | -32.8 |
| Cc1cc(C(=O)CSc2nc(N)cc(N)n2)c(C)n1-c1cccc(C(F)(F)F)c1 | -64.4 |
| Cc1cc(SCC(=O)NN)c2cc(Br)ccc2n1 | -1.57 |
| CCOC(=O)N1CCC(NC(=O)c2ccc(CS(=O)(=O)c3ccc(OC)cc3)o2)CC1 | -33.4 |
| COc1ccc(CN2CCc3c([nH]c4ccccc34)C2)cc1Br | -45.9 |
| CCOC(=O)c1cc(NC(=O)N(CC)CC)c(C)nc1C | 5.59 |
| CCOC(=O)C1CCN(CC(O)COCc2ccc(Cl)cc2)CC1.Cl (stereo not shown) | -79.2 |
| Cc1ccc(C(=O)N/C(=C/c2ccc(-c3cccc([N+](=O)[O-])c3)o2)C(=O)NC(C)(C)C)cc1 | -21.9 |
| Cn1cc(/C=N\NC(=O)C2COc3ccccc3O2)c2ccccc21 (stereo not shown) | 9.62 |
| COc1ccc(C2C(C(=O)OCC(=O)N3CCCCC3)CCC(=O)N2c2ccc(OC)cc2)cc1 (stereo not shown) | -13.3 |
| CCC1C(=O)CC(c2ccccc2)NC1c1ccccc1 (stereo not shown) | -21.4 |
| CCOC(=O)N1CCN(C(=O)CS(=O)(=O)Cc2nc(-c3ccccc3F)oc2C)CC1 | -13.6 |
| CN(C)c1ccc(C(CNC(=O)Cc2cccc3ccccc23)N(C)C)cc1 (stereo not shown) | -32.8 |
| CC(C)=CCCC(C)NC(=O)NC1CCCCC1 (stereo not shown) | -3.64 |
| O=c1[nH]c2ccccc2cc1CN(CC1CCCO1)S(=O)(=O)c1ccccc1 (stereo not shown) | -10.3 |
| CCc1c(C)n([O-])c2c([n+]1=O)CCC2 | 13.1 |

| SMILES | hERG current change (%, negative = inhibition) at 10uM [%] |
| --- | --- |
| O=C(Nc1cccc(NC(=O)c2ccccc2Cl)c1)c1cccs1 | 2.54 |
| Cc1cc(C)c(-n2c(C)cc(/C=C3/NC(=O)NC3=O)c2C)c(C)c1 | -9.75 |
| COc1ccc(-c2nnc(SCC(=O)NCc3cccs3)n2C(C)C)cc1 | -35.8 |
| Cl.O=C(c1ccc(F)cc1)C(CN1CCOCC1)c1ccccc1 (stereo not shown) | -12.3 |
| COc1ccccc1CNC(=O)CSc1nc2ccccc2c(=O)n1CCCN1CCOCC1 | -56 |
| CCCCn1c(=O)c(F)cn(Cc2ccc(OC)c([N+](=O)[O-])c2)c1=O | -25.2 |
| Cn1ccnc1/C(=N\NC(=O)c1ccc(O)cc1)c1cccc([N+](=O)[O-])c1 | -22.7 |
| COc1ccc2[nH]cc(CCNS(=O)(=O)c3ccccc3)c2c1 | 11.7 |
| CCN(CC)CCn1c2ccc(Cl)cc2c2nc(C)sc21.Cl | -68.2 |
| CCN1CCCC1CNCc1ccc(OCc2ccc(Cl)nc2)c(OC)c1.Cl (stereo not shown) | -39.1 |
| COC(=O)c1c(NC(=O)c2cccc(S(=O)(=O)N3CCN(C)CC3)c2)sc(C)c1C | 13.4 |
| CN(C)c1cccc(C(=O)NCCCSc2ccccc2)c1 | 4.72 |
| CCOC(=O)CCc1c(C)nc(SCCN2CCCC2)c(C#N)c1C | -63.9 |
| CC1(C)CC(=O)c2cc(OCC(=O)NCCCN3CCN(c4ccc(F)cc4)CC3)ccc2O1 | -72.9 |
| COc1cccc(CN(C)C(=O)c2ccc(N3CCCC3)c([N+](=O)[O-])c2)c1 | -45.3 |
| O=C(Cc1cccs1)N1CCC(c2nc3c(nnn3Cc3ccccc3)c(=O)[nH]2)CC1 | -56 |
| CCCCNC(=O)c1ccc2c(c1)N(CC)C(=O)CS2 | -2.74 |
| O=C(NCCN1C(=O)S/C(=C\c2cccnc2)C1=O)c1ccc([N+](=O)[O-])s1 | 5.15 |
| CCC(=O)N1N=C(c2ccc(C)o2)CC1c1ccc(Br)cc1 (stereo not shown) | -23.4 |
